Results reported in PubChem BioAssay AID1688 (National Center for Advancing Translational Sciences (NCATS), 2009).
In all, about 220,000 compounds went through this assay and about 2,400 (1.1%) were called active. Where a call stands in place of a potency, no number is given. Another 7% or so got no clear call; they are omitted. The call rests on the fitted dose curve; in most records, active means well fitted inhibition curve with a large enough effect; inconclusive means small, poorly fitted or top-dose-only effect, or effect the other way; inactive means no such curve, though single readings can be large or run the other way. Only a selection was taken, and actives are over-represented in it overall.

Experiment: qHTS Multiplex Assay to Identify Dual Action Probes in a Cell Model of Huntington: Aggregate Formation (GFP); further: nearly all actives have a fitted effect of over 60% in size
Conditions: PC12 HttQ103-GFP aggregates, Acumen cytometry, 40 h; series mostly up to 9.22 µM
Excerpt: NIH Chemical Genomics Center [NCGC]
NIH Molecular Libraries Probe Production centers Network [MLPCN]
Assay Submitter (PI): Wei Zheng
Huntington's disease is a neurodegenerative disorder caused by a trinucleotide repeat expansion in Exon 1 of the Huntingtin gene. The CAG trinucleotide encodes glutamine and polyglutamine expansions cause cell death in selective areas of the brain. Huntington polyglutamine repeats have the tendency to form aggregates which are observable in later stages of the disease. The exact nature of the aggregates, whether toxic, protective, or insignificant, is unclear.
A stable PC12 cell line containing a gene fusion of Exon 1 of the Huntingtin gene linked to GFP under the control of the inducible ecdysone promoter were used as the cell-based model of Huntington Disease for high throughput screening. Exon 1 of the Huntingtin gene contained an expansion of 103 polyglutamines (Q103) which, when expressed, caused cell death and distinct, bright GFP aggregates. The amount of cell death and the size and intensity of GFP aggregates increased over time and induction level. The cell death were quantified with a measurement of ATP content in the cells. A maximal 40-50% of cell death was observed when the Huntington gene was induced in this cell line.
We optimized this assay in a homogeneous 1536 well format. A quantitative high throughput screen (qHTS) was conducted on the PC12 cells which were induced to express the toxic fusion construct. Small molecules which reduced aggregate formation were identified bu using a laser scanning cytometer calibrated to detect the aggregates in cell lysates.
PC12 cells stably containing a construct with an ecdysone inducible promoter expressing GFP fused to the exon 1 of HTTQ103 (Huntington protein which containing a 103 ployglutamine expansion) were used.
NCGC Assay Protocol Summary:
Sequence, Parameter, Description
1, Reagent, 5 uL 1500 cells/well 1536 TC treated White clear bottom plate
2, Compound, 23 nL Tebufenozide inducer (100 nM final) to all columns
3, Compound, 23 nL 40 uM to 0.5 nM Libraries
5, Reagent, 5 ul ATPLite cell death assay reagent
6, Detector, Aggregate quantitation by Acumen Explorer
Media consisted of phenol red free DMEM + 5% equine serum (Hyclone # SH30072.03 ), 5% supplemented Bovine Calf Serum (Hyclone # SH30074.03 ), 1x pen/strep, no G418
Acumen Explorer was used to quantitate GFP aggregates using the following criteria: […] laser excitation, 500-530 nm emission, the PMT was set at a voltage of 450 volts, and objects ranging in size of […] in size having a signal of 6 STDEV above background were collected.
Control columns: 1 = DMSO, 2= 2 uM teb dilns (1:1), 4 = 100 nM Teb inducer. Sample columns received 100 nM Teb.
Potency means the concentration at half of the fitted maximal effect.

SMILES	Potency
O=C(Nc1ccc(N2CCN(C(=O)c3ccccc3)CC2)c(Cl)c1)c1ncn[nH]1	inactive
O=c1c2ccccc2nc2n1C(CSc1ccc(F)cc1)CN2 (configuration not stated)	inactive
COC(=O)c1cc(NC(=O)c2cccnc2)ccc1N1CCOCC1	inactive
Cc1cc(-c2ccc(/C=N/n3cnnc3)o2)c([N+](=O)[O-])cc1C	inactive
O=C(c1ccc(=O)oc1)N1CCC(C(O)(c2ccccc2)c2ccccc2)CC1	inactive
O=[N+]([O-])c1cc(Br)c(O)c(/C=N/Nc2nc3ccccc3s2)c1	5.01 µM (active)
COc1ccccc1N(C)S(=O)(=O)c1ccc(C(=O)NC2CCCCCC2)cc1	inactive
COc1ccc(CCN2C(=O)CC(N3CCC(C(N)=O)CC3)C2=O)cc1OC (configuration not stated)	inactive
COc1cccc(Nc2nnc(SCC(=O)N3CC(=O)Nc4ccccc43)s2)c1	inactive
O=C(NC(Nc1nc2ccc([N+](=O)[O-])cc2s1)(C(F)(F)F)C(F)(F)F)c1ccccc1	0.126 µM (active)
Cc1ccc(S(=O)(=O)NNC(=S)NC(C)(C)C)cc1	inactive
COC(=O)c1ccc(COc2ccc(/C=N/NC(=O)C(=O)Nc3ccc(OC)cc3)cc2OC)o1	inactive
O=C(NCc1cccnc1)C(=O)Nc1nc(-c2ccccc2)cs1	inactive
O=C(C1=C(O)C(=O)N(CCOCCO)C1c1ccccn1)c1cccs1 (configuration not stated)	inactive
CCOc1cc(N2CCOCC2)c(OCC)cc1NC(=O)COc1cccc2cccnc12	3.55 µM (active)
NC(=O)c1ccc(NC(=O)COC(=O)c2ccc([N+](=O)[O-])cc2)cc1	inactive
CCc1cc2c(N3CCN(c4nnc(CC)s4)CC3)ncnc2s1	17.8 µM (active)
O=C(Nc1cccc(C(F)(F)F)c1)c1cnccn1	inactive
Nc1ccc(C(=O)OCC(=O)NC2CCS(=O)(=O)C2)cc1[N+](=O)[O-] (configuration not stated)	inactive
O=C(NNC(=O)c1cnccc1C(F)(F)F)c1ccc(Cl)cc1	inactive
CCOC(=O)c1c(-c2ccc(C)cc2)csc1/N=C(\C)C1=C(O)c2ccccc2C1=O	inactive
O=C(OCc1ccccc1)c1ccc(O)cc1	inactive
COCCn1c(C)cc(C(=O)CSc2nc3ccccc3c(=O)n2C(C)COC)c1C (configuration not stated)	inactive

SMILES	Potency
COc1ccc(C(C)=O)cc1COc1ccc(Cl)c(C)c1	inactive
CCN(CC)S(=O)(=O)c1ccc(N(C)Cc2ccc(C(F)(F)F)cc2)nc1	10 µM (active)
Cc1ccc(NC(=O)C(C)c2cccc(C(=O)c3ccccc3)c2)cc1 (configuration not stated)	25.1 µM (active)
Cn1nc(C(F)(F)F)c(-c2ccc(F)cc2)c1NC(=O)CSCC(=O)O	inactive
O=C(COc1ccccc1[N+](=O)[O-])N/N=C/c1ccc[nH]1	inactive
CCCCNc1nc2c(c(=O)[nH]c(=O)n2C)n1CCOc1ccccc1	inactive
O=C(CSc1nc(-c2ccco2)cc(C(F)(F)F)n1)NCc1cccs1	15.8 µM (active)
O=c1c2ccccc2nc2n1C(CSc1ccc(Cl)cc1)CN2 (configuration not stated)	inactive
CCOC(=O)c1c(C)[nH]c2c1-c1ccccc1C(=O)C2=O	5.01 µM (active)
CC(=O)c1sc(NC(=O)c2ccc(C)cc2)nc1C	inactive
C/C=N/N(c1ccccc1)c1ccccc1	inactive
O=C(Nc1nncs1)c1cccc(S(=O)(=O)N2CCCCC2)c1	inactive
Cc1ccc(N2C(=O)CN=C2Nc2nc(C)cc(C)n2)cc1	inactive
Cc1cc(=O)[nH]c(SCC(=O)Nc2ccc(Br)cc2)n1	inactive
CCN(CC)S(=O)(=O)c1ccc(N(C)CCc2ccc(OC)c(OC)c2)nc1	inactive
Cc1ccc(C(=O)O)cc1S(=O)(=O)NCC1CCCO1 (configuration not stated)	3.98 µM (active)
Cc1ccccc1Nc1c(-c2ccccc2)nc2ncccn12	inactive
CCn1c(NCCc2ccc(OC)c(OC)c2)nc2c1c(=O)n(C)c(=O)n2C	inactive
COc1ccc(Cl)cc1C(=O)NNC(=O)c1nc2nc(C)cc(C)n2n1	inactive
CC(=O)NC(CC(=O)Nc1nccs1)c1ccccc1 (configuration not stated)	inactive
O=C(CCCN1C(=O)/C(=C\c2ccccc2)SC1=S)Nc1ccccc1O	inactive
COc1ccc(/C=C/c2nnc(NC(=O)C(C)C)s2)cc1	inactive
Cc1ccc(S(=O)(=O)NCc2csc(C)n2)c(C)c1	inactive

SMILES	Potency
CCOC(=O)C1=C(N)N2C(=O)C(C)SC2=C(C(=O)OCC)C1c1cc(OC)c(OC)c(OC)c1 (configuration not stated)	inactive
O=C(C[n+]1cc(-c2ccc(Cl)c(Cl)c2)n2c1CCC2)c1cccs1	inactive
O=C(NCC1CCCO1)c1ccccc1-c1nc(-c2ccccc2Cl)no1 (configuration not stated)	inactive
Cc1cccc(NC(=O)CSc2nnc(CCNC(=O)OC(C)(C)C)o2)c1C	inactive
Cc1cccc(Cn2c(N3CCN(c4ccccc4)CC3)nc3c2c(=O)n(C)c(=O)n3C)c1	inactive
COc1cc(C(F)(F)F)c(C(=O)N(C)c2ccc(Cl)cc2)cn1	inactive
O=C(CCCN1C(=O)/C(=C/c2ccco2)SC1=S)Nc1ccccc1	25.1 µM (active)
Cc1nc2c(-c3ccccc3)c(C)[nH]n2c(=O)c1Cl	10 µM (active)
Cc1c(NC(=O)CN2C(=O)C(=O)N(Cc3ccccc3)C2=O)c(=O)n(-c2ccccc2)n1C	inactive
Cc1ncn2cc(-c3ccc(Cl)cc3Cl)[nH]c(=O)c12	inactive
CCCCCCc1cc2cc(-c3nnc(-c4ccccc4)o3)c(=O)oc2cc1O	5.01 µM (active)
O=C(CCl)Nc1ccc(Sc2ccc(NC(=O)CCl)cc2)cc1	inactive
CCCC(=O)Nc1ccc(C(=O)N/N=C/c2ccc[nH]2)cc1	inactive
COC(=O)C(C)Sc1nc2c(c(=O)n(C)c(=O)n2C)n1Cc1cccc(C)c1 (configuration not stated)	28.2 µM (active)
COC(=O)c1sc2ncccc2c1OCc1ccc(Cl)cc1Cl	inactive
CCC(=O)Nc1cccc(C2=NOC3(C2)C[C@@H](C(N)=O)N(C(=O)c2cc([N+](=O)[O-])cc([N+](=O)[O-])c2C)C3)c1 (some centres not stated)	inactive
Cc1ccc(-c2ncc(Cl)cc2-c2ccc(S(C)(=O)=O)cc2)cn1	inactive
CC1CCN(c2c(NCc3ccc(C(=O)NCc4ccccc4)cc3)c(=O)c2=O)CC1	inactive
Oc1c(Cl)cc(Cl)c(Cl)c1Cc1c(O)c(Cl)cc(Cl)c1Cl	5.62 µM (active)
Cc1c(NC(=O)C(=O)N/N=C/c2cccs2)c(=O)n(-c2ccccc2)n1C	inactive
COc1ccc(SCCN2CCN(CC(C)C)CCC2=O)cc1	inactive
Oc1ccccc1N1CCN(c2ncnc3sc(-c4ccccc4)cc23)CC1	inactive
COc1cc(/C=N/Nc2nc3ccccc3s2)ccc1O	inactive

SMILES	Potency
COc1cccc(NC(=O)CN(C)S(=O)(=O)c2ccc(C)cc2)c1	inactive
Cc1c(CCC(=O)O)c(=O)oc2cc3occ(-c4ccccc4)c3cc12	inactive
N#C/C(=C/c1ccc(-c2ccccc2[N+](=O)[O-])o1)C(=O)NCCN1CCCCC1	inactive
Fc1ccc(-c2csc(-c3ccc(C4SCCS4)cc3)n2)cc1F	inactive
COc1ccc(Cc2cc(-c3ccc(F)cc3)n[nH]c2=O)cc1	inactive
C/C(=N\NC(=O)CNC(=O)C(c1ccccc1)c1ccccc1)c1ccc(C)cc1	12.6 µM (active)
COC(=O)c1cc(S(=O)(=O)N2CCC(C(N)=O)CC2)oc1C	inactive
Cc1[nH]n(-c2ccccc2)c(=O)c1/C=N/NC(=O)c1ccoc1C	7.08 µM (active)
O=C(O)CSCC(=O)Nc1cccc(C(F)(F)F)c1	inactive
O=C(CNC(=O)OCc1ccccc1)Oc1cc2oc(=O)cc(-c3ccccc3)c2cc1Cl	7.08 µM (active)
O=c1c([N+](=O)[O-])cc(C(F)(F)F)cn1Cc1cccc(Cl)c1	inactive
COC(=O)c1sccc1NN1C(=O)c2ccccc2C1=O	inactive
COc1ccc(-n2c(C)cc(C(=O)CSc3nnc(-c4cccs4)o3)c2C)cc1	7.94 µM (active)
Cc1onc(-c2ccccc2)c1C(=O)N1CCOCC1	inactive
O=C(Nc1cccc(C(F)(F)F)c1)c1cc(Br)cc(Br)c1O	5.01 µM (active)
Cc1cc(Nc2ccc(Cl)cc2)nc(N2CCOCC2)n1	inactive
Cn1c(=O)c2c(nc(OCc3cccnc3)n2Cc2ccccc2)n(C)c1=O	12.6 µM (active)
CC(C)/C=N/NC(=O)c1cc(Br)ccc1O	8.91 µM (active)
COc1ccc(OC)c(C(=O)CSc2nnc(-c3cccs3)o2)c1	inactive
COC(c1ccccc1)(c1ccccc1)C(Oc1nc(C)cc(C)n1)C(=O)O (configuration not stated)	inactive
Cn1c(=O)c2c(nc(NCc3ccccc3)n2CC(N)=O)n(C)c1=O	inactive
COC(=O)c1ccc(CSc2ccccc2C)o1	inactive
Cc1oc2c(c1C(=O)N1CCOCC1)C(=O)c1ccccc1C2=O	10 µM (active)

SMILES	Potency
CN(C)C(=O)c1coc2nc3ccccc3nc12	inactive
O=C(NCCN1CCOCC1)c1ccc2c(c1)N(Cc1ccc(Cl)cc1)CCS2	inactive
Oc1ccc(Cl)c2c1CCC2	inactive
CCCc1ccc(-c2c(C)sc(NC(=O)c3ccnn3C)c2C#N)cc1	7.08 µM (active)
CCNC(=S)N1CCN(CCN=CC2=C(O)CC(C)(C)CC2=O)CC1	inactive
O=C(Cc1ccc2c(c1)CCCC2)Nc1ccccc1Cl	inactive
CCCC(=O)Nc1nnc(-c2ccccc2)o1	inactive
Cc1c(C(=O)OC(C)C)sc(NC(=O)c2cccnc2)c1C#N	11.2 µM (active)
COc1ccc(Cl)cc1CSc1ncn[nH]1	inactive
CSc1nc2ccc(NC(=O)c3c(F)cccc3F)cc2s1	inactive
O=C(CNCc1cccs1)Nc1cc(S(=O)(=O)N2CCCC2)ccc1Cl	inactive
C=CCNC(=S)NNC(=O)c1cc(Cl)ccc1OC	inactive
Cc1ccc(NC(=O)C/C(N)=N/O)cc1Cl	inactive
N/C(=N/O)c1cccn1Cc1ccccc1[N+](=O)[O-]	inactive
O=C(NNS(=O)(=O)Cc1ccccc1)c1ccc([N+](=O)[O-])cc1	inactive
O=C(Nc1cccc(-c2nc3ccccc3[nH]2)c1)c1ccc(C(=O)Nc2cccc(-c3nc4ccccc4[nH]3)c2)cc1	inactive
CCOC(=O)c1cc2n(c1N)-c1ccccc1C2=O	inactive
CC(C)(C)c1cc(C(=O)N/N=C/c2ccc([N+](=O)[O-])s2)n[nH]1	inactive
O=C(O)CCCCCNc1ncnc2ccc(Br)cc12	inactive
CC1CCCCN1S(=O)(=O)c1ccc(S(=O)(=O)N(CC(=O)Nc2ccccc2)Cc2cccs2)cc1 (configuration not stated)	inactive
